ChEMBL document CHEMBL3433997, “St. Jude Leishmania screening dataset” (2016)

What was measured:
Format in all cases: functional
[1] = molecular target: Solute carrier family 2, facilitated glucose transporter member 1 (Homo sapiens) (UniProt P11166); assay: ST_JUDE_LEISH: Cytotoxicity at 2uM final concentration against transgenic Leishmania Mexicana promastigotes LmGLUT1 that are glucose transport deficient and complemented with the human glucose transporter GLUT1. Activity is measured by DNA content using SYBR green in vitro
[2] = molecular target: Hexose transporter 1 (Plasmodium falciparum) (UniProt O97467); assay: ST_JUDE_LEISH: Cytotoxicity at 2uM final concentration against transgenic Leishmania Mexicana promastigotes LmPfHT that are glucose transport deficient and complemented with the Plasmodium falciparum hexose transporter. Activity is measured by DNA content using SYBR green in vitro
[3] = molecular target: Glucose transporter (Leishmania mexicana) (UniProt O61059); assay: ST_JUDE_LEISH: Cytotoxicity at 2uM final concentration against transgenic Leishmania Mexicana promastigotes LmGT2 that are glucose transport deficient and complemented with the L. Mexicana glucose transporter 2. Activity is measured by DNA content using SYBR green in vitro

Sequence of Solute carrier family 2, facilitated glucose transporter member 1 (Homo sapiens) (P11166 whole entry): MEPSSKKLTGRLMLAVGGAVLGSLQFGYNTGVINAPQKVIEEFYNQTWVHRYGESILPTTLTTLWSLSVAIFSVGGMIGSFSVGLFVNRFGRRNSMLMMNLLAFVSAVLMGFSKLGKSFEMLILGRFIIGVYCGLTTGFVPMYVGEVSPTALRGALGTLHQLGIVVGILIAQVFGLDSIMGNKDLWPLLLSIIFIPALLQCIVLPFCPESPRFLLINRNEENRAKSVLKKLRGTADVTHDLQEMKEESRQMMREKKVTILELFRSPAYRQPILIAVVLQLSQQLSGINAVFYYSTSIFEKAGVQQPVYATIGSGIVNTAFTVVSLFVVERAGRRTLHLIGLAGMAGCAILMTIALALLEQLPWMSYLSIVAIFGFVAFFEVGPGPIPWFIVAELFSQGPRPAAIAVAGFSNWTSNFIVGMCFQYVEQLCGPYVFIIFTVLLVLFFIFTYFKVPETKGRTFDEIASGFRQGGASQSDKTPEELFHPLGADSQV

SMILES	inhibition [1] [%]	inhibition [2] [%]	inhibition [3] [%]
Cc1cc(N(C)C)nc(Nc2ccc(NC(=O)CCc3ccccc3)cc2)n1	3.05	6.42	2.1
COc1ccc2ncc(F)c(CCN3CCC(NCc4ccc5c(c4)CCO5)CC3)c2n1	16.7	21.4	20.6
CCOC(=O)C(NC(=O)Cc1ccccc1)C(C)C (configuration not stated)	-2.58	-2.35	-3.14
Fc1ccc2c(NN=CC=Cc3ccccc3)ccnc2c1	12.7	9.84	11.3
COc1ccc(-c2cc(C(F)(F)F)n3ncc(C(=O)Nc4cc(C)ccc4O)c3n2)cc1OC	4.34	2.45	0.56
CCCCCn1c(Sc2ccc(C#N)c([N+](=O)[O-])c2)nnc1-c1ccc(OC)cc1	9.26	6	4.8
O=C(CSc1nc2ccc([N+](=O)[O-])cc2s1)Nc1ccccc1-c1ccccc1	-0.42	-0.44	-1.03
O=C(Nc1ccc(-c2nc3ccccc3[nH]2)cc1)C1CCCN(CC2CC2)C1 (configuration not stated)	12.9	10.8	4.89
CC1(C)N=C(N)N=C(N)N1c1ccc(Oc2ccccc2)cc1	1.59	1.71	2.8
Cc1ccc(Nc2nc(C)cc(NC3CCCC3)n2)cc1	29.3	19.7	10.8
CN1CCN(CC(=O)Nc2cccc(-c3ccc(-c4nc5cc(F)ccc5[nH]4)s3)c2)CC1	7.26	7.42	5.89
O=C1OC2(CCN(Cc3cccc(-c4ncc[nH]4)c3)CC2)CN1CCNCc1ccccc1	1.81	1.4	-0.76
C#CCCC(=O)Nc1cccc(-c2cccc(-c3nc4cc(C(F)(F)F)ccc4[nH]3)c2)c1	-2.22	1.99	1.42
Oc1ccc(Cc2ccccc2)cc1CNC1CCCCC1	1.43	1.57	1.87
COC(=O)c1ccc(-c2ccc(-c3cccnc3)cc2C)cc1	91.7	90.5	74.1
CNC(=O)c1nc(-c2ccccc2)[nH]c1NC(C)=O	2.72	3.44	2.17
CS(=O)(=O)NCCCNCc1cccc(-c2cccc(-c3nc4cc(F)ccc4[nH]3)c2)c1	1.53	1.37	-0.27
O=C(c1ccc(-c2cnc3[nH]cc(-c4ccc(C(=O)N5CCOCC5)cc4)c3c2)cc1)N1CCOCC1	-0.49	-1.48	-1.88
CCCCCNC(=N)N/N=C/c1c[nH]c2ccc(OC)cc12	1.71	3.63	-0.13
Cc1cccc2nc(-c3cccc(-c4cccc(NC(=O)c5ccoc5)c4)c3)[nH]c12	5.99	5.37	0.26
N#CC(NC(=O)C=Cc1ccccc1)c1ccccc1 (configuration not stated)	-1	-2.81	-0.2
COc1ccc(-c2cnc3ccc(NC4CCC(O)CC4)nn23)cn1 (configuration not stated)	2.52	0.45	0.93
CCS(=O)(=O)c1ccc(/C(=N/OC)c2ccc[nH]2)cc1	0.36	0.06	0.42
O=C(/C=C/c1c(Cl)cccc1Cl)NC1CCC(CN2CCC(Cc3cc4ccccc4[nH]3)CC2)CC1 (configuration not stated)	4.15	10.2	2.31
CCCNCc1ccc(-c2ccc(CN(CC3CCCO3)C(=O)COc3ccccc3Cl)cc2)nc1 (configuration not stated)	4.33	4.73	2.71

SMILES	inhibition [1] [%]	inhibition [2] [%]	inhibition [3] [%]
N=C(N)CCN(Cc1ccc(Cl)cc1)c1ccc(Cl)cc1	0.7	0.7	0.65
Cn1c(NC(=O)C2CCC(CNC(=O)c3ccc(O)c(-c4cccc([N+](=O)[O-])c4)c3)CC2)nc2ccccc21 (configuration not stated)	1.57	2.47	2.44
Cc1ccc2ccncc2c1N	7.9	3.24	6.36
CCOCCCNc1ncc(-c2ccsc2)c(-c2nc(C)cs2)n1	8	6.73	7.32
COc1ccc(-c2cnc3[nH]cc(-c4ccncc4)c3c2)cc1OC	68.3	72.8	65.3
O=S(=O)(c1c(Cl)cc(Cl)cc1Cl)N1CCCCC(c2ccc(F)c(F)c2)=N1	0.21	2.09	1.47
CC(=O)Nc1cccc(-c2cn(-c3ccc(OCc4cccc(F)c4)c(Cl)c3)c3ncncc23)c1	2.04	0.08	-0.28
Cc1cc(NC(=O)c2cccs2)ccc1OC1CCN(Cc2ccc(F)cc2)C1 (configuration not stated)	0.09	0.19	1.92
O=C(Nc1ccc(F)cc1)N1CCCN(c2ccnc3cc(Cl)ccc23)CC1	0.02	0.34	1.11
O=C(/C=C/c1ccc(Cl)c(Cl)c1)NCCCCCN1CCC(c2c[nH]c3ccc(O)cc23)CC1	2.16	1.31	1.25
Cn1nc(C(=O)N2CCC(c3[nH]ncc3Cc3ccccc3)CC2)c2ccccc2c1=O	0.16	2.06	2.12
CN1CCN(c2ccc(-c3nc4ccc(OCc5cc(Cl)cc(Cl)c5)c(C(N)=O)c4[nH]3)cc2)CC1	1.82	5.73	0.86
Cn1cccc1CCNCc1ccc(-c2cccc(-c3nc4ccccc4[nH]3)c2)cc1	3.79	3.07	2.55
COc1ccc(-c2ccc(NC(=O)c3cccc(F)c3)cc2)cc1CN1CCCN(C)CC1	4.26	2.56	-2.3
COc1ccc2nccc([C@@H](O)CN3CCC(NC(=O)CCC(=O)c4cc(C(C)(C)C)ccc4OC)CC3)c2c1	5.04	4.7	1.95
CCCCCN1CCC(NS(=O)(=O)c2ccc(C(=O)Nc3cccc(C(F)(F)F)c3)cc2)C1 (configuration not stated)	8.42	2.22	2.26
C[C@H](NC(=O)c1c(CN2CCN(C(=O)C(C)(C)C)CC2)c(-c2cccs2)nc2ccccc12)C1CCCCC1	6.07	5.13	2.24
O=C(Nc1cc(Cl)cc(Cl)c1)N[C@H]1CCN(CCCCCNC(=O)C2CC2c2ccc(Cl)c(Cl)c2)C1 (some centres not stated)	0.25	-1.16	2.06
FC(F)(F)c1ccc2[nH]c(-c3cccc(-c4cccc(CN5CCN(c6ccncc6)CC5)c4)c3)nc2c1	1.83	2.18	3.38
CNCCNCc1cccc(-c2ccc(-c3nc4cc(C(F)(F)F)ccc4[nH]3)s2)c1	2.35	3.82	1.39
O=C(NC1CCN(CCN2CCC(c3ccccc3C(F)(F)F)CC2)CC1)c1ccc(-c2ccc(Cl)cc2)cc1	9.46	0.61	1.57
CCCOc1c(CCNCCCCNCCc2ccc3ccccc3c2OCCC)ccc2ccccc12	60.8	13.6	40.1
N=C(N)Nc1nccc(NCc2ccccc2)n1	-2.64	-0.68	-0.48
CCCCNCc1ccc(-c2nc(CN(Cc3ccc(Cl)c(Cl)c3)C(=O)CN(C)C)cs2)cc1	50.3	52.9	8.23
CCOc1cc(Br)c(C(C)NC(=O)c2cccc(OC)c2)cc1OCC (configuration not stated)	0.82	0.03	-0.19

SMILES	inhibition [1] [%]	inhibition [2] [%]	inhibition [3] [%]
CCc1nc(N)nc(N)c1-c1ccccc1	2.31	2.67	3.69
O=C1C2C3SC(c4c3ccc3ccccc43)C2C(=O)N1c1ccccc1 (configuration not stated)	-0.44	0.31	-1.01
CCCCCOc1ccc(N2C(N)=NC(N)=NC2(C)C)cc1	2.39	2.59	2.5
N=C(N)NCCN(Cc1ccccc1)c1ccc(Cl)cc1	1.36	-0.96	1.25
COC(=O)CNC(c1ccccc1)c1cc(Br)ccc1NC(=O)c1ccccc1Br (configuration not stated)	7.18	16.3	5.19
Cc1cccc(C)c1N1CCN(C2CCC(NC(=O)/C=C/c3ccccc3)CC2)CC1 (configuration not stated)	1.7	1.21	1.49
COc1ccc2nccc([C@@H](O)CN3CCC(NCc4ccc5nsnc5c4)CC3)c2c1	0.12	-1.13	-0.38
O=C(CCCCCCc1ccccc1)Nc1ccc2nc3c(c(NCc4ccccc4)c2c1)CCCC3	-0.24	1.39	-2.98
O=C(Nc1ccc(Cl)cc1)c1ccc(CN2CCCN(Cc3cccc(Cl)c3)CC2)cc1	-0.65	-1.08	-0.52
C=CCOc1ccc(C2C(C(=O)OC)=C(C)NC3=C2C(=O)c2ccccc23)cc1OC (configuration not stated)	-0.61	4.51	1.15
N=C(N)Nc1nc(-c2cc(NC(=O)C(F)(F)F)cc([N+](=O)[O-])c2)cs1	0.23	0.51	1
O=C(Nc1ccc(N2CCNCC2)cc1)c1ccn2ncc(-c3cccc(Cl)c3)c2n1	84.8	83.9	54.3
CCN1CCC(N(Cc2ccc(-c3ccc(C(F)(F)F)cc3)cc2)C(=O)Cn2c(CCc3cccc(F)c3F)cc(=O)c3cn(C)nc32)CC1	-2.3	1.08	0.21
CCN(CC)/C(=N\C(=N)NCCCCCCNC(=N)/N=C(\Nc1ccc(Cl)cc1)N(CC)CC)Nc1ccc(Cl)cc1	0.25	-0.21	-0.92
COc1cc2nc(Nc3ccc4c(ccn4Cc4ccccc4)c3)nc(Nc3ccc4c(ccn4Cc4ccccc4)c3)c2cc1OC	1.55	1.97	3.43
Nc1nc(N)c2c(ccc3c2ccn3Cc2ccc3c(c2)OCO3)n1	97.8	97.5	93.7
CCCCCCN1CCCN(Cc2ccc(C(=O)Nc3cccc(CC)c3)cc2)CC1	4.76	3.36	8.83
COCCCNC(=O)c1ccc(O)c(-c2cc(Cl)cc(Cl)c2)c1	0.32	-2.5	1.9
O=c1cc(NCC2(CNCc3cn(Cc4ccccc4)c4ccccc34)CCCCC2)[nH]c2ccccc12	4.81	5.38	5.44
Cc1ccc2[nH]c(C)cc(=NN=CC=Cc3ccccc3)c2c1	-0.92	1.15	-6.67
CC(C)(C)OC(=O)/C=C(\C(=O)OCc1ccc([N+](=O)[O-])cc1)c1csc(NC(c2ccccc2)(c2ccccc2)c2ccccc2)n1	4.04	4.55	3.64
CN1CCN(c2cccc(-c3nnc(-c4ccc(OCC(=O)NCc5ccc(C(F)(F)F)cc5)c([N+](=O)[O-])c4)o3)c2)CC1	3.75	3.68	-0.17
COC(=O)c1ccc2c(-c3nc4ccc(OC)cc4[nH]3)c[nH]c2c1	11.5	10.3	8.93
CC(C)C(=O)n1ncc2c3c(N)nc(N)nc3ccc21	-0.81	-1.08	-0.01
